From PubChem BioAssay come the findings set out here.

The structures appear in SMILES notation. Results filed as inconclusive are left out. Active and inactive are the calls of the source.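 Rule for the calls, unless noted: active = viability at or below 27.92% in each of two runs, the all-compound median minus 4 SD; inconclusive = no clear call, values can overlap the other calls; inactive = the rest.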

Assay [1] can be described thus: Her2 expression decrease, cell viability multiplex – SKBR3 breast tumor cells, AlphaScreen, ATP viability, primary screen (AID 461;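 active = Her2 level under about 52% in both replicate screens, with viability over 70% of control, limit read from the data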;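 for Her2 level: lower value means less Her2 protein in the cells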;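 for viability: percent of carrier control wells set as 100% viability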). As to conditions: SKBR3 Her2 protein level, 18-24 h, measured here: SKBR3 viability, ATP luminescence, at 10 µM. For orientation: Alpha assays give light when donor and acceptor beads are brought close together.
The target in assay [2] is Receptor tyrosine-protein kinase erbB-2 (Homo sapiens) (UniProt P04626). The assay is described as above. As to conditions: 18-24 h, at 10 µM, stronger effect = lower value.
Assay [3] can be described thus: reduced viability of SK-BR-3 breast cancer cells – cell-based, 24 h, human, pilot screen (AID 572;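 active = viability at or below 10% of carrier control in both of two separate runs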;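 note: compound exposure lasted between 18 and 24 h rather than exactly 24 h; 100% = carrier-treated control wells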). As to conditions: SK-BR-3 viability, CellTiter-Glo luminescence, at 10 µM, stronger effect = lower value. For orientation: Cellular ATP, detected with luciferase, serves as a proxy for viable cell number.
Assay [4] is described as follows: HUVEC growth inhibition – cell-based, human, primary screen (AID 575;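 active = viability at or below 30% in both replicate assays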;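 note: 100% = median of untreated cell wells with 0.1% DMSO on each plate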). As to conditions: HUVEC proliferation, CellTiter-Glo luminescence, 72 h; at 10 µM; stronger effect = lower value.
Assay [5] in a line: H69AR cell proliferation blockers – human, duplicate replicates, primary screen (AID 580;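 active = viability at or under a set limit in both replicates, limit being median viability minus 3 SD, cut at about 48% in these data, passing the limit was not always enough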;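 note: 100% = mean luminescence of untreated wells and 0% = no signal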). As to conditions: H69AR lung tumor cells viability, ATP luminescence, 72 h; at 10 µM; stronger effect = lower value.
Assay [6] in a line: MRP1 drug-resistance reversers in H69AR cells – cell-based, doxorubicin co-treatment, pilot screen (AID 601;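 active = viability loss from added drug above about 55%, and viability with drug at most 40%, in both replicates, limit read from the data, passing the limit was not always enough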). The conditions noted are these: CellTiter-Glo, 72 h, at 10 µM; for differential viability (reversal): stronger effect = higher value.
Assay [7] in a line: yeast transport mutant growth inhibition pilot in 384-well plates, post-Golgi transport modulator project (AID 636; in the data active = inhibition above about 31%). As to conditions: absorbance 615 nm, about 18 h, stronger effect = higher value.
Assay [8] can be described thus: growth suppression of yeast trafficking mutant, preliminary HTS, modulators of trafficking downstream of Golgi apparatus project, 1536-format plate, OD 615 nm (AID 637; in the data active = inhibition above about 30%). As to conditions: yeast transport mutant growth, absorbance 615 nm, 18 h; stronger effect = higher value.
Assay [9] is described as follows: S. cerevisiae growth inhibition in permissive medium (OD615), pilot counter-assay for S. cerevisiae lifespan shortening project, permissive growth control (AID 705;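 active = growth inhibition above 25% in both replicates, a cutoff set 3 SD above the mean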). As to conditions: OD615, 24 h, at 10 µM, stronger effect = higher value.
A short description of assay [10]: S. cerevisiae growth inhibition in restrictive medium, OD615, pilot screen, restrictive growth control, yeast lifespan reduction project (AID 706;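 active = growth inhibition above a set limit, 3 SD over mean compound inhibition, in both replicates, cut at about 43% in these data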;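 note: modified DeaD lifespan yeast strain shifted to restrictive glucose medium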). The conditions noted are these: OD615, 48 h, at 10 µM, stronger effect = higher value.
Assay [11] is described as follows: doxorubicin toxicity protection in MRP-1 cells – H69AR cells, CellTiter-Glo, duplicate, MRP-1 activator project, pilot screen (AID 807;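 active = viability increase at or above a cutoff of the median across tested compounds plus 3 SD, cut at about 8.5% in these data, passing the limit was not always enough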;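 note: compound pretreatment 18-22 h then 72 h combined with doxorubicin; 0% = doxorubicin alone and 100% = vehicle without doxorubicin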). The conditions noted are these: H69AR viability with doxorubicin, CellTiter-Glo luminescence; at 10 µM; stronger effect = higher value.
Assay [12] can be described thus: viability of HCT116 without oncogenic beta-catenin – human colon tumor cells, pilot screen (AID 823;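 active = cell viability at or below a set limit in both duplicate runs, the limit being the all-compound median minus 4 SD, cut at about 23% in these data, passing the limit was not always enough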;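 note: 0% = wells killed by 20 µM Hyamine and 100% = untreated DMSO cell wells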). The conditions noted are these: HCT116 beta-catenin knockout viability, CellTiter-Glo, 60 h; at 10 µM; stronger effect = lower value.
Assay [13] can be described thus: viability of PTEN-null HCT116 cells – cell-based, HCT116 clonal line, CellTiter-Glo, pilot screen (AID 824).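 Note: 0% = 20 µM Hyamine control and 100% = vehicle cell control.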 The conditions noted are these: HCT116 PTEN-deleted viability, 60 h, at 10 µM, stronger effect = lower value.
Assay [14] can be described thus: RAM pathway blockade in budding yeast – dse1pr::URA3 reporter, 5-FOA selection, pilot screen (AID 869;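 active = inhibition over a set limit, the all-compound mean plus 3 SD, in both replicate runs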;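 note: 0% = DMSO wells with no growth and 100% = 10 µM 1-NA-PP1 with full growth; RAM network block rescues cells from 5-FOA so hits raise OD615 growth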). As to conditions: S. cerevisiae dse1pr::URA3 5-FOA growth, OD615, 2 d; at 10 µM; stronger effect = higher value; strain carries analog-sensitive mutant Cbk1 kinase.
Assay [15] can be described thus: RAM signaling pathway blockade in yeast – S. cerevisiae, Pdr1DBD-CYC8 efflux-inhibited sensitized strain, primary screen (AID 1298;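 active = RAM network inhibition above 8.4% in each of two replicates, 3 SD over the compound average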;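 note: 0% = DMSO untreated cells without growth and 100% = 10 µM 1-NA-PP1 full growth; higher means more yeast growth rescued from 5-FOA killing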). As to conditions: S. cerevisiae cbk1-as DSE1-URA3 strain, 5-FOA growth OD615, 2 d; at 50 µM; stronger effect = higher value.
The mark [16] stands for this setting: H69AR cells + 2 uM doxorubicin, measured here: viability with 2 uM doxorubicin, stronger effect = lower value.
Where [17] appears, read: H69AR cells, compound alone cytotoxicity.

Receptor tyrosine-protein kinase erbB-2 (Homo sapiens), sequence (P04626 whole entry, looked up): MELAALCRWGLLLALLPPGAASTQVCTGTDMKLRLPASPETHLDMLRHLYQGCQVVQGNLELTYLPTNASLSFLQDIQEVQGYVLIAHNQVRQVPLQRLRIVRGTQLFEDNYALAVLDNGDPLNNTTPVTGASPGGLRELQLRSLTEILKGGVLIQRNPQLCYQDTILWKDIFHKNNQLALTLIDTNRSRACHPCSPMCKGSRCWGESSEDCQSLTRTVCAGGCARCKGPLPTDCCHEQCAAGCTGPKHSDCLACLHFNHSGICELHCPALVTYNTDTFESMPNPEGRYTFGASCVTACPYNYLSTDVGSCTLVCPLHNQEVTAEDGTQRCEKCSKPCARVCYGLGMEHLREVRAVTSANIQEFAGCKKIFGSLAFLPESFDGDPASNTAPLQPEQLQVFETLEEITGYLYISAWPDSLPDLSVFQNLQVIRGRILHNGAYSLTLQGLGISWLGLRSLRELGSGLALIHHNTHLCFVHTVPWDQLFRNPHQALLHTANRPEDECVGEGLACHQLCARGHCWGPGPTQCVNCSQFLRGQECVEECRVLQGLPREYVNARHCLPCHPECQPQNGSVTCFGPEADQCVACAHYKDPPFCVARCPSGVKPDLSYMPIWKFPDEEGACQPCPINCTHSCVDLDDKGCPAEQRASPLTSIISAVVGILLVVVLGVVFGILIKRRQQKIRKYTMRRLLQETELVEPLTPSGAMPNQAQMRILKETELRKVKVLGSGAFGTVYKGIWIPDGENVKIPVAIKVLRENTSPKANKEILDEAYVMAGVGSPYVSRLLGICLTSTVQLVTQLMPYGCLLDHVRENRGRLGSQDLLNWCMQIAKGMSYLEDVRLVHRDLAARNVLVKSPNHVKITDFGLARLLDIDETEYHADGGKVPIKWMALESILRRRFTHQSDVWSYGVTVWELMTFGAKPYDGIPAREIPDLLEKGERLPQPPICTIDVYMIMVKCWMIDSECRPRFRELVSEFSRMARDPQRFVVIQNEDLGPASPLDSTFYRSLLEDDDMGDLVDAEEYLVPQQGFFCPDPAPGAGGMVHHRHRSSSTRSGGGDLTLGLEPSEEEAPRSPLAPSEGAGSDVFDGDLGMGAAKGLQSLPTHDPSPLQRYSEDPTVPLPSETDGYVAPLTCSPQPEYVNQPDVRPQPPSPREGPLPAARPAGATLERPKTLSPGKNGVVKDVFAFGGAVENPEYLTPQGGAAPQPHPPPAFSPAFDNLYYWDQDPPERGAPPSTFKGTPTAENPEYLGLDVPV

Usually viability stands for a read-out of living cells in per cent, often relative to untreated cells. What is called inhibition is the relative decrease from the control value, in per cent. As to `CC(C)(C)SCCNC(=O)COc1ccc(Cl)cc1`, the viability in assay [1] was 94.5%; in assay [3], 94.5% (inactive); in assay [4], 113% (inactive); in [5], 109% (inactive); in [6] (setting [16]), 89.4%; in assay [6] (setting [17]) it was 109%. For the same compound, the viability in [12] was 96.2% (inactive); in assay [13] it was 96.9% (inactive). Besides, the Her2 level in [2] is 90% (inactive). The differential viability (reversal) in assay [6] (H69AR cells + 2 uM doxorubicin) is 19.5% (inactive). In addition, the inhibition in [7] was -6.89% (inactive); in assay [8], 4.1% (inactive); in [14], -0.23% (inactive). In addition, the values for the growth inhibition in assay [9] and in [10] were -8.49% (inactive) and -12% (inactive), respectively. For the same compound, the viability increase in assay [11] was 0.22% (inactive). Moreover, the RAM network inhibition in assay [15] is 4.53% (inactive).
Consider `CCOc1ccc2nc(N3CCC(C(=O)N4CCN(C5CCCCC5)CC4)CC3)sc2c1`, for which the viability in assay [1] was 83%; in assay [3] it was 83% (inactive); in [4], 98.6% (inactive); in [5], 95.7% (inactive); in [6] (setting [16]) it was 87.2%; in assay [6] (setting [17]) it was 95.7%. The viability is 55.6% (inactive) in assay [12] and 70.3% (inactive) in assay [13]. In addition, the Her2 level in assay [2] was 83.5% (inactive). The differential viability (reversal) in assay [6] (H69AR cells + 2 uM doxorubicin) was 8.46% (inactive). In addition, the inhibition was -1.33% (inactive) in [7], -4.1% (inactive) in assay [8] and 1.22% (inactive) in assay [14]. Moreover, the growth inhibition was -0.545% (inactive) in assay [9] and 8.85% (inactive) in assay [10]. The viability increase in [11] is -3.43% (inactive). Also, in [15], the RAM network inhibition was 0.6% (inactive).
Consider `COc1ccccc1S(=O)(=O)Cc1ccc(C(=O)N2CCOCC2)o1`, for which the viability in assay [1] is 113%; in [3], 113% (inactive); in assay [4] it was 105% (inactive); in [5] it was 87.6% (inactive); in assay [6] (setting [16]), 92.7%; in assay [6] (setting [17]), 87.6%. For the same compound, the viability in assay [12] is 106% (inactive); in [13], 97.9% (inactive). The Her2 level in assay [2] is 98.5% (inactive). The differential viability (reversal) in assay [6] (H69AR cells + 2 uM doxorubicin) is -5.08% (inactive). The inhibition in [7] is -2.13% (inactive); in assay [8] it was 3.5% (inactive); in [14] it was 1.65% (inactive). Besides, the growth inhibition was 1.17% (inactive) in assay [9] and -2.13% (inactive) in assay [10]. Also, in assay [11], the viability increase was -2.08% (inactive). Also, in assay [15], the RAM network inhibition was 0.78% (inactive).
As for `COc1ccc(-n2c(Cc3cccn3C)nnc2SCC(=O)Nc2ccccc2)cc1`, the viability in assay [1] is 88.5%; in assay [3] it was 88.5% (inactive); in assay [4], 99% (inactive); in [5], 82.2% (inactive); in assay [6] (setting [16]) it was 88.9%; in [6] (setting [17]), 82.2%. Moreover, the viability in assay [12] was 99.5% (inactive); in assay [13], 85.3% (inactive). The Her2 level in assay [2] was 104% (inactive). In addition, the differential viability (reversal) in [6] (H69AR cells + 2 uM doxorubicin) was -6.77% (inactive). Besides, the inhibition in assay [7] was -5.87% (inactive); in [8], 4% (inactive); in assay [14], 2.68% (inactive). The growth inhibition is 1.29% (inactive) in assay [9] and 15.6% (inactive) in assay [10]. For the same compound, in [11], the viability increase was -2.51% (inactive). Moreover, the RAM network inhibition in assay [15] was 2.14% (inactive).
`CCCCC(=O)NCCc1cc2c(C)ccc(C)c2[nH]c1=O`: the viability in assay [1] was 101%; in assay [3] it was 101% (inactive); in assay [4], 119% (inactive); in [5], 85.1% (inactive); in [6] (setting [16]) it was 83.4%; in assay [6] (setting [17]), 85.1%. Moreover, the figures for the viability in assay [12] and in assay [13] were 109% (inactive) and 106% (inactive), respectively. In addition, in assay [2], the Her2 level was 95% (inactive). Moreover, the differential viability (reversal) in assay [6] (H69AR cells + 2 uM doxorubicin) is 1.76% (inactive). The inhibition is -5.07% (inactive) in assay [7], 1.67% (inactive) in assay [8] and 1.61% (inactive) in assay [14]. The growth inhibition in assay [9] is -2.27% (inactive); in [10] it was -13.3% (inactive). Further, the viability increase in assay [11] is 0.28% (inactive). In assay [15], the RAM network inhibition is 0.32% (inactive).
